Laboratory results from PubChem BioAssay (EPA / NIEHS).
Several values for one entry are separate records, joined by “and”; a condition that tells them apart may be missing. Identical values can stand only once. A structure can be active in one record and inactive in another. Activity calls are given as the source filed them. Rule for the calls: active = hit-call score of the fitted dose curve at least 0.9, where 1 is the maximum; inactive = score below 0.9.

The compounds below were run against Myc proto-oncogene protein (Homo sapiens) (UniProt P01106) (assay: ATG_Myc_CIS: Attagene CIS-FACTORIAL HepG2 Assay for human Myelocytomatosis (Myc) Proto-Oncogene Transcription Factor (AID 2282990)). Conditions: HepG2, Attagene cis-reporter transcription factor activity; actives raise or lower the signal.
Description: ATG_CIS is a cell-based, multiplexed-readout assay that uses HepG2, a human liver cell line, with measurements taken at 24 hours after chemical dosing in a 24-well plate.ATG_Myc_CIS is one of 52 assay component(s) measured or calculated from the ATG_CIS assay. It is designed to make measurements of mRNA induction, a form of inducible reporter, as detected with fluorescence intensity signals by Reverse transcription polymerase chain reaction (RT-PCR) and Capillary electrophoresis technology.Data from the assay component ATG_Myc_CIS was analyzed into 1 assay endpoint. This assay endpoint, ATG_Myc_CIS, was analyzed with bidirectional fitting relative to DMSO as the negative control and baseline of activity. Using a type of inducible reporter, measures of mRNA for gain or loss-of-signal activity can be used to understand the reporter gene at the transcription factor-level as they relate to the gene MYC. Furthermore, this assay endpoint can be referred to as a primary readout, because this assay has produced multiple assay endpoints where this one serves a reporter gene function. To generalize the intended target to other relatable targets, this assay endpoint is annotated to the dna binding intended target family, where the subfamily is basic helix-loop-helix leucine zipper.
Human liver HepG2 cells are transiently transfected with multiple reporter transcription units (MRTUs) in 6-well plates using FuGene 6 reagent (Roche; 3 ml FuGene/1 mg DNA). The MRTU constructs are regulated by a cis-regulating element (promoter). […] A major difference between the CIS and TRANS system is that in CIS activities of endogenous TFs are measured, whereas the TRANS assay evaluates changes in activities of exogenous, chimeric NR-Gal4 proteins. […] At the end of 24 hour incubation, total RNA was isolated using TriZol reagent (Invitrogen). The isolated RNA is then reverse-transcribed using oligo(dT) primer and Mo-MLV reverse transcriptase (Invitrogen) with DNAse I (Ambion) treatment for 30 min. The one-tenth of the produced cDNA was amplified by PCR using Taq DNA polymerase (Invitrogen) and two reporter sequence-specific primers. The PCR products were fluorescently labeled by primer extension with 6-arboxyfluorescein (6-FAM) 5'-labeled reporter sequence-specific primer (2 min at 95 C, 20 s at 68 C and 10 min at 72 C) and these products were digested with 5U of HpaI (New England Biolabs) for 2h at 37 C. The fragments were purified using Qiaquick PCR columns (Qiagen), analyzed on an ABI 3130xL genetic analyzer (Applied Biosystems) with peak positions identified by using a set of X-rhodamine (ROX)-labeled MapMarker1000 molecular weight standards (BioVentures). The raw capillary electrophoresis data was processed using Attagraph software (Attagene).

Chain of Myc proto-oncogene protein (Homo sapiens) (P01106 whole entry, looked up): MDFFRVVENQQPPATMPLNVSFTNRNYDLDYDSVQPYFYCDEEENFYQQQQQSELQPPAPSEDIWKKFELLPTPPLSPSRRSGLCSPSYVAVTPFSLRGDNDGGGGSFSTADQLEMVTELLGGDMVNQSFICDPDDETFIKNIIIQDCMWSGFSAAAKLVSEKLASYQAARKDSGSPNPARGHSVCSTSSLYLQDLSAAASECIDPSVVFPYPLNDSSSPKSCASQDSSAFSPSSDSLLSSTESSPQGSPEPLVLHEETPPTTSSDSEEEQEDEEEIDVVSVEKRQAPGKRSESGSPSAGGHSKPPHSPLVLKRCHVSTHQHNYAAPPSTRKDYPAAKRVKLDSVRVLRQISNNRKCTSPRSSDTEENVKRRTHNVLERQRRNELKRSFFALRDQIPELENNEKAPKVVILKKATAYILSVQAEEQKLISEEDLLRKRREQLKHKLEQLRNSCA

SMILES | outcome | AC50
O=C(Nc1ccccc1)Nc1cnns1 | inactive | –
COC(=O)c1ccccc1S(=O)(=O)NC(=O)Nc1nc(C)nc(OC)n1 | inactive | –
CNC(=O)Oc1cccc(N=CN(C)C)c1 | inactive | –
CNC(=O)/C=C(\C)OP(=O)(OC)OC | inactive | –
O=[N+]([O-])c1c(Cl)c(Cl)c(Cl)c(Cl)c1Cl | inactive | –
CCOc1nc(NC)nc(NC(=O)NS(=O)(=O)c2ccccc2C(=O)OC)n1 | inactive | –
OCCOc1ccccc1 | inactive | –
N#CN | inactive | –
COP(=O)(OC)OC=C(Cl)Cl | inactive | –
CC(C)N(C(=O)COc1nnc(C(F)(F)F)s1)c1ccc(F)cc1 | inactive | –
Oc1cc(Cl)ccc1Oc1ccc(Cl)cc1Cl | inactive | 10.6 µM (active)
CC(C)OC(=O)Nc1cccc(Cl)c1 | inactive | –
CC[C@H](C)[C@H]1O[C@]2(C=C[C@@H]1C)C[C@@H]1C[C@@H](C/C=C(\C)[C@@H](O[C@H]3C[C@H](OC)[C@@H](O[C@H]4C[C@H](OC)[C@@H](O)[C@H](C)O4)[C@H](C)O3)[C@@H](C)/C=C/C=C3\CO[C@@H]4[C@H](O)C(C)=C[C@@H](C(=O)O1)[C@]34O)O2 (tested in a mixture with another compound) | inactive | –
O=C(O)C(F)(F)C(F)(F)C(F)(F)C(F)(F)C(F)(F)C(F)(F)C(F)(F)F | inactive | –
CCOCN(C(=O)CCl)c1c(C)cccc1CC | inactive | –
Cc1cc(C)nc(NC(=O)NS(=O)(=O)c2ccccc2C(=O)OC2COC2)n1 | inactive | –
O=S(=O)(O)C(F)(F)C(F)(F)C(F)(F)C(F)(F)C(F)(F)C(F)(F)C(F)(F)C(F)(F)F | inactive | 23 µM (active) and 48.3 µM (active)
O=C(NC(=O)c1c(F)cccc1F)Nc1ccc(OC(F)(F)C(F)OC(F)(F)F)c(Cl)c1 (stereo not given) | inactive | –
CC(C)(C)C(O)/C(=C\c1ccc(Cl)cc1Cl)n1cncn1 (stereo not given) | inactive | –

SMILES | outcome | AC50
CCCN(CCOc1c(Cl)cc(Cl)cc1Cl)C(=O)n1ccnc1 | inactive | –
C#CCN1C(=O)COc2cc(F)c(N3C(=O)C4=C(CCCC4)C3=O)cc21 | inactive | –
COC(=O)c1ccccc1CS(=O)(=O)NC(=O)Nc1nc(OC)cc(OC)n1 | inactive | –
CC1(c2ccc(Oc3ccccc3)cc2)OC(=O)N(Nc2ccccc2)C1=O (stereo not given) | inactive | –
CCc1ccc(C(=O)NN(C(=O)c2cc(C)cc(C)c2)C(C)(C)C)cc1 | inactive | –
Oc1ccc(Cl)cc1Cc1ccccc1 | inactive | 6.37 µM (active)
CCC(C)(C)C(=O)OC1=C(c2ccc(Cl)cc2Cl)C(=O)OC12CCCCC2 | – | 4.04 µM (active)
O=S1OCC2C(CO1)C1(Cl)C(Cl)=C(Cl)C2(Cl)C1(Cl)Cl (stereo not given) | inactive | –
CCCN(CCC)c1c([N+](=O)[O-])cc(C(F)(F)F)cc1[N+](=O)[O-] | inactive | –
Cc1[nH]c(=O)n(C(C)(C)C)c(=O)c1Cl | inactive | –
O=C(O)COc1ccc(Cl)cc1Cl | inactive | –
N#Cc1c(Cl)c(Cl)c(Cl)c(C#N)c1Cl | inactive | –
O=[N+]([O-])/N=C1\NCCN1Cc1ccc(Cl)nc1 | inactive | –
ClC1C(Cl)C(Cl)C(Cl)C(Cl)C1Cl (stereo not given) | inactive | –
Clc1ccccc1-c1nnc(-c2ccccc2Cl)nn1 | inactive | –
COP(=S)(OC)Oc1ccc([N+](=O)[O-])cc1 | inactive | –
CN1CSC(=S)N(C)C1 | inactive | –
CCN(CC)C(=O)SCc1ccc(Cl)cc1 | inactive | –
